# Source: PubChem (National Center for Advancing Translational Sciences (NCATS))
# PKM2 activator: qHTS Assay for Activators of Human Muscle isoform 2 Pyruvate Kinase | Pyruvate kinase PKM (Homo sapiens), P14618 | purified PKM2, Kinase-Glo ATP luminescence, activation; response scale: 0% is enzyme alone, no compound | Potency, µM (top dose mostly 57.5 µM), inactives show at the highest dose activation, hits mostly activators | 0.34% of 260,000 active | AID 1631, 2009; note: potency is the fitted concentration of half-maximal effect; nearly all actives have a fitted effect of over 55% in size
#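 ATP formation by purified human PK-M2, quantified via coupled luciferase luminescence after 1 h at room temperature with 0.1 mM ADP and 0.5 mM PEP final.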
# Six1-Eya2 inh: qHTS Assay for Inhibitors of the Six1/Eya2 Interaction | AlphaScreen GST-Six1/His-Eya2 binding, biochemical; hits give low values | Homeobox protein SIX1 (Homo sapiens) + Protein phosphatase EYA2 (Homo sapiens), … | 0.56% of 360,000 active | activity change, % (test concentration not listed); in the data active = activity change below about -65%; inconclusive = mostly about -30% to -63%
#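 Homogeneous AlphaScreen proximity assay pairing GST-Six1 with His-tagged Eya2 (added as 5X mix: 250 nM and 500 nM) in 50 mM Tris pH 8.0, 300 mM NaCl, 1 mM TCEP. Glutathione donor and nickel acceptor beads; 1 h, 37 °C, dark.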
# Gal4-VP16 FLuc: VP16 counterscreen qHTS for inhibitors of ROR gamma transcriptional activity; Drosophila S2 Gal4-VP16 UAS-luciferase, luminescence, 20 h; Potency, µM (series often up to 53.6 µM), without a hit: at the top dose activity, negative = inhibition, usual class: inhibitors; 3.5% of 310,000 active; AID 2546, 2010;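 note: Gal4-VP16 expression switched on by copper sulfate through the metallothionein promoter; potency is the fitted concentration of half-maximal effect; nearly all actives have a fitted effect of over 50% in size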
# RORg inh: qHTS for inhibitors of ROR gamma transcriptional activity | AID 2551, 2010 | 5.4% of 310,000 active | Drosophila S2 Gal4-RORgamma UAS-luciferase reporter, 20 h | Potency, µM (titrated, usually from 53.6 µM), for the others: at the top dose activity change, negative = inhibition, most hits filed as inhibitors; note: potency is the fitted concentration of half-maximal effect; nearly all actives have a fitted effect of over 60% in size
# Target sequence (P51450 whole entry, looked up, the tested form may be a part): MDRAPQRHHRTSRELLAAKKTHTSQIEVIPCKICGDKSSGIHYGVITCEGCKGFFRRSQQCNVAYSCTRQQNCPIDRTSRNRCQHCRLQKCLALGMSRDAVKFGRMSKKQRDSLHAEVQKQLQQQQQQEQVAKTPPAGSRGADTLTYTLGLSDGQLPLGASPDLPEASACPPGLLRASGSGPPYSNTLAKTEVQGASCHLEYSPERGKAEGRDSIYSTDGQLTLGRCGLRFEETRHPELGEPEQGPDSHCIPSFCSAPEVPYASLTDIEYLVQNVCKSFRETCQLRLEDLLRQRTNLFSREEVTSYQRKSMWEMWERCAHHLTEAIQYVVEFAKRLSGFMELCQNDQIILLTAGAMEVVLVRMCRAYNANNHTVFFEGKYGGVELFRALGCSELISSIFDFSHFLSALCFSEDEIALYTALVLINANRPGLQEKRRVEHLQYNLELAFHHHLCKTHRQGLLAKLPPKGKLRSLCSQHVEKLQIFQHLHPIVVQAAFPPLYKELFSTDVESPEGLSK
#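 Read-out: Photinus luciferase luminescence; inhibitors lower reporter signal. Insect Schneider cells with Gal4-ROR gamma fusion under metallothionein promoter, UAS reporter; 700 uM final copper sulfate induction, 20 hr, ambient temperature.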
# CtBP-E1A blk: qHTS Assay for Inhibitors of the CtBP/E1A Interaction; activity change, % (concentration not given with the values); 0.49% of 340,000 active; AID 651724, 2012; AlphaScreen GST-E1A/His-CtBP binding, 1536-well; hits give low values; CtBP / adenovirus E1A interaction (AlphaScreen); in the data active = activity change below about -65%; inconclusive = mostly about -30% to -63%
#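 Homogeneous bead-based format: GST-tagged E1A captured on glutathione donor beads, His-tagged CtBP on nickel acceptor beads; compounds precede bead addition by 2 h at 37 °C.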
# * = called active by the depositor; ? = inconclusive; . = not tested or not shown; [ ] = another dose, or the depositor's remark. This is a sample that favours compounds with a hit; in the whole collection about 5.6% have one here. Unless noted, calls come from the whole dose curve; as a rule, active = well fitted curve in the direction sought with a large enough effect; inconclusive = small, poorly fitted or top-dose-only effect, or another doubt; inactive = no such curve, though single readings can be large; an effect the other way counts as inactive or inconclusive. % is set by controls: 0 for no effect and ±100 for the full control effect.
SMILES,PKM2 activator,Six1-Eya2 inh,Gal4-VP16 FLuc,RORg inh,CtBP-E1A blk
CCN1/C(=C/C=C/c2oc3ccc(-c4ccccc4)cc3[n+]2CC)Oc2ccc(-c3ccccc3)cc21,-3%,12,0.35µM*,13µM*,19
O=C(COC(=O)c1ccc(S(=O)(=O)N2CCOCC2)cc1)Nc1ccccc1OC(F)F,.,0,.,.,8
COc1cccc(/C=N/NC(=O)c2c(-c3ccccc3)noc2C)c1OC,.,0,.,.,0
CN(C)c1ccc(C(=S)N2CCCCC2)cc1,-10%,-12,0%,11µM*,-10
O=C(NCc1cccnc1)c1ccccc1CCc1ccccc1,-3%,3,4%,4%,.
C/C(=N\NC(=S)NC1CCCCC1)c1ccc(C#N)cc1,9%,0,2µM*,2.2µM*,5
CCN(CC)S(=O)(=O)c1ccc(C(=O)Nc2nnc(-c3ccco3)o2)cc1,0%,5,1.3µM*,0.56µM*,.
c1ccc(-c2ccccc2-c2nc(-c3ccncc3)no2)cc1,5%,15,?,8.9µM*,6
CCN(CC)Cc1nc2c(c(=O)[nH]1)C1(CCCC1)Cc1ccccc1-2,-10%,-14,11µM*,2.8µM*,2
CCCn1c(C)cc(C(=O)CN2C(=O)c3ccccc3S2(=O)=O)c1C,.,-17,.,.,-1
Clc1nc2ccccc2cc1/C=N/Nc1nc2ccccc2[nH]1,-22%,-4,-44%,-33%[10 µM],3
Cc1cc(C)c2sc(NC(=O)C3CC3)nc2c1,-1%,2,-30%,6.3µM*,1
CC(=O)Nc1ccc(OC(=O)N2CCCC2)cc1,-1%,1,6%,-4%[1.91 µM],.
O[C@@H]([C@H](O)[C@@H](O)CBr)[C@@H](O)CBr,.,.,6%,-13%,.
O=C(O)C1CCc2nc(NCc3ccccc3)nc(NCc3ccccc3)c2C1 (stereo unspecified),.,0,.,.,6
CCC(=O)Nc1cccc(C(=O)/C=C/c2cccs2)c1,-1%,8,?,?,.
Brc1cccc(Cn2c(-c3cncs3)nc3ccccc32)c1,9%,1,8.9µM*,8.9µM*,2
Cc1sc2nc[nH]c(=S)c2c1-c1ccccc1,0%,-14,0.63µM*,0.28µM*,-8
CCOC(=O)CC1Sc2ccccc2NC1=O (stereo unspecified),2%,1,-2%,37%,10
O=[N+]([O-])c1ccc(N2CCN(Cc3ccc(Br)o3)CC2)cc1,7%,-16,-18%,36%,-8
COc1ccc(NC(=O)CC2Sc3ncnn3C2=O)cc1 (stereo unspecified),?,-10,?,?,3
N#CC(C#N)=Cc1cn(-c2ncc(C(F)(F)F)cc2Cl)c2ccccc12,-1%,-1,?,11µM*,6
CCc1nc2c(OCC3CCCCC3)cccn2c1N(C)C(=O)c1ccc(C)cc1,.,-17,.,.,-20
COCC1CCN(Cc2c(C(=O)N3CCOCC3)nc3c(C)cccn23)C1 (stereo unspecified),.,8,.,.,3
O=C1C2CCCCC2C(=O)N1c1ccc(NC2CCCCC2)c([N+](=O)[O-])c1 (stereo unspecified),0%,?,-13%,30%,?
SMILES,PKM2 activator,Six1-Eya2 inh,Gal4-VP16 FLuc,RORg inh,CtBP-E1A blk
C/C(=N/Nc1nc(-c2ccccc2)cc(-c2ccccc2)n1)c1ccc(N)cc1,0%,.,?,10µM*,.
CC(=O)/C(N=Nc1cc(C)ccc1O)=C(\C)O,-2%,24,-3%,3.2µM*,9
Cc1onc(-c2c(F)cccc2Cl)c1C(=O)NC(=S)NCc1cccnc1,1%,-3,?,16µM*,18
O=C(Cc1cccc2ccccc12)N/N=C/c1ccc(O)c([N+](=O)[O-])c1,-1%,-3,5%,17%,16
COc1ccc(CNC(=O)CN2C(=O)NC(Cc3ccccc3)(c3ccccc3)C2=O)cc1OC (stereo unspecified),.,-4,.,.,9
Cc1occc1C(=O)NC1CCCc2ccccc21 (stereo unspecified),-4%,2,?,17%,9
O=C(N/N=C/C(Cl)=C\c1ccccc1)c1ccco1,-2%,-14,-11%,?,-77*
S=C(Nc1ccccc1)Nc1ccc(Br)cn1,0%,5,5.6µM*,0.89µM*,-6
O=C(Oc1c(CN2CCOCC2)cc(Cl)c2cccnc12)c1cccs1,-9%,-84*,1µM*,1.4µM*,-86*
CCCn1c(=O)c(C(=O)NCCc2ccc(OC)c(OC)c2)c(O)c2ccccc21,-1%[11.5 µM],0,?,11µM*,-8
C=CCNc1nc(NCc2ccc(N(C)C)cc2)c2sc(-c3ccccc3)cc2n1,.,-73*,.,.,-77*
Fc1ccccc1NC(=S)NCc1ccc2c(c1)OCO2,3%,2,-16%,?,0
C/C(=N\Nc1nc(N2CCCCCC2)nc(N2CCCCCC2)n1)c1ccccc1,1%,4,-16%,3.2µM*,.
Cc1occc1C(=O)Nc1ccc2c(c1)OCCO2,-53%,-1,?,8.9µM*,4
O=C1/C(=C/c2ccc(N3CCOCC3)o2)SC(=Nc2ccccc2)N1CCc1c[nH]c2ccccc12,?,?,5µM*,3.2µM*,-16
O=C(NNC(=O)c1ccc(S(=O)(=O)N2CCOCC2)cc1)c1ccccc1,-1%,3,-5%,29%,-10
COc1cccc(NC(=S)N2CCCN(Cc3ccc(F)cc3)C2)c1,5%,-10,?,3.5µM*,?
COc1ccc2c(c1)nc(N)n2Cc1ccccc1,8%,-10,?,?,-9
O=c1c(-c2cccs2)nc2cnc(N3CCNCC3)nc2n1Cc1cccs1,.,.,8.9µM*,18µM*,.
Clc1cccc(CSc2nnc(-c3cccnc3)n2Cc2ccco2)c1,14%,-5,?,16µM*,-10
CCN(CC)C(=O)c1sc(NC(=O)Cc2ccccc2)c(C#N)c1C,-2%,3,2%,6.3µM*,0
COc1cc(/C=C2\SC(=S)N(CC(=O)Nc3ccccn3)C2=O)cc(OC)c1OC,9%,-17,-6%,-5%,-26
COc1cc(/C=C/c2ccc3cccc(O)c3n2)c(Br)cc1O,.,.,?,2.8µM*,.
